About 7,000 (2%) of roughly 350,000 compounds were called active. The list comes from a sample in which actives are over-represented; it also holds similar structures and randomly drawn compounds. Unmarked numbers belong to inactive results. Cut-off read from the data, not from the text of the source: active = activation above about 40%; inconclusive = no clear call, values can overlap the other calls; inactive = below that.
Assay: Bmi1 luciferase reporter increase in mESCs, primary screen, esBAF inhibitor project, mouse ES cells, Bmi1 luciferase knock-in, single point (AID 602393);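 note: 0% = median of the plate's neutral control wells and 100% = double that signal; a rise in the Bmi1 reporter signal indicates esBAF inhibition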
Details: 24 h, at 12.5 µM, active compounds read high, 100% = twice the neutral-well signal

| SMILES | reporter increase |
| --- | --- |
| O=C(C1CCC1)N1C[C@@H]2[C@H](c3ccccc31)[C@H](CO)N2C(=O)c1ccccc1 | -1.2% |
| O=c1oc2cc(O)ccc2cc1-c1ccc(F)cc1 | 47.3% (active) |
| CNC[C@H]1Oc2ncc(-c3ccccc3C)cc2C(=O)N([C@@H](C)CO)C[C@@H]1C | -1.27% |
| CCn1ccnc1CN(C)C(=O)c1cc(COc2ccc(Cl)cc2OC)on1 | 1.62% |
| C[C@@H]1CN([C@@H](C)CO)C(=O)CCCn2cc(nn2)CO[C@@H]1CN(C)Cc1ccccc1C(=O)O | -3.04% |
| COc1ccccc1-c1cn(CC[C@H]2CC[C@H](NC(=O)Cc3ccccn3)[C@H](CO)O2)nn1 | 0.363% |
| COc1ccc(NC(=O)Nc2ccc3c(c2)C(=O)N([C@@H](C)CO)C[C@@H](C)[C@@H](CN(C)C(=O)Nc2ccc(F)cc2)OCCCC[C@@H](C)O3)cc1 | 4.33% |
| CC(=O)N(C)C[C@@H]1Oc2cc(-c3cccnc3)ccc2S(=O)(=O)N([C@H](C)CO)C[C@H]1C | 2.38% |
| CN(C)C(=O)C[C@@H]1CC[C@@H](NS(=O)(=O)c2ccccc2)[C@H](CO)O1 | -9.26% |
| O=C(CN1CCSCC1)N/N=C/c1ccc(F)cc1 | 5% |
| CC(C)c1ccc(NC(=O)Cn2ncc3ccccc32)cc1 | 61.7% (active) |
| CCCc1cn(CC[C@@H]2CC[C@@H](NC(=O)C3CC3)[C@H](CO)O2)nn1 | 1.12% |
| O=C(Cc1ccccn1)NCC[C@H]1CC[C@H](NS(=O)(=O)c2ccccc2)[C@@H](CO)O1 | -4.76% |
| COc1ccc(-c2csc(Nc3ccc(O)cc3)n2)cc1 | 78.7% (active) |
| O=C(NCCOc1ccccc1)c1ccccc1F | -7.45% |
| Cc1cccc(S(=O)(=O)N2C[C@@H]3[C@H](c4ccccc42)[C@H](CO)N3CC2CCOCC2)c1 | 3.89% |
| CCOc1ccc(Nc2oc(Cc3ccccc3)nc2C#N)cc1 | 52% (active) |
| COc1ccc(OCc2cc(C(=O)NCC3(C)COC3)no2)c(Cl)c1 | 42.9% (active) |
| Cc1nn(-c2ccccc2)c2c1C(c1cccc([N+](=O)[O-])c1)N(c1ccccc1)C(=O)N2 (stereo not drawn) | 10.1% |
| O=C(CNC(=O)c1ccc2ccccc2c1)Nc1ncccc1O | 51.4% (active) |
| O=C(O)C1CCN(C(=O)OCc2ccccc2)CC1 | 59.3% (active) |
| COc1cccc(NC(=O)C(=O)c2cn(CC(=O)N3CCOCC3)c3ccccc23)c1 | 20.7% |
| Cc1cc(Cl)nc(NC(=O)Nc2cccc(Cl)c2)n1 | 74.9% (active) |
| C[C@@H]1CN([C@H](C)CO)C(=O)c2cc(NC(=O)CCCN(C)C)ccc2O[C@@H](C)CCCCO[C@H]1CN(C)CC1CCCCC1 | -2.94% |
| O=C(CCc1ccccc1F)N1CCN(c2ccccc2)CC1 | 1.91% |
| CC(=O)c1c(C)[nH]c(C(=O)OCC(=O)Nc2c(C)cccc2C)c1C | -23.7% |
| CCOc1ccc2[nH]c(=S)sc2c1 | 27.8% |

| SMILES | reporter increase |
| --- | --- |
| O=C(/C(=C/c1cccc(Cl)c1)c1nc2ccccc2[nH]1)c1ccccc1 | 98.1% (active) |
| Cc1cc(=O)c2ccc(NC(=O)c3ccccc3)cc2[nH]1 | 1.23% |
| C[C@H](CO)N1C[C@H](C)[C@H](CN(C)Cc2ccncc2)Oc2ccc(N(C)C)cc2C1=O | -1.91% |
| COc1ccccc1-c1cnc2c(c1)C(=O)N([C@H](C)CO)C[C@H](C)[C@H](CN(C)C(=O)CN(C)C)O2 | -4.34% |
| Cc1nn(CCOc2ccccc2)c(=O)n1-c1ccccc1F | 49.4% (active) |
| COCCN(C[C@H]1[C@@H](c2ccccc2)[C@H](CO)N1C(=O)C1CCC1)C(C)=O | -2.98% |
| O=C(NCc1ccccc1)c1cccc(NC(=O)C2CCCCC2)c1 | -4.78% |
| Cc1cc(-c2cccs2)nc(-n2cccc2)n1 | 17.4% |
| Clc1cccc(Cc2c(-c3cccc(Cl)c3)nc3ccc(Cl)cn23)c1 | 35.2% |
| COCC(=O)NC[C@@H]1[C@@H](c2ccc(C3=CCCC3)cc2)[C@@H](CO)N1C(C)=O | 2.64% |
| COc1ccc(CN(C)C[C@@H]2OCCCC[C@H](C)Oc3ccc(NS(C)(=O)=O)cc3C(=O)N([C@@H](C)CO)C[C@H]2C)cc1 | -1.93% |
| COc1cc(NC(=O)CN(C)S(=O)(=O)c2ccc3nc(C)sc3c2)cc(OC)c1 | -1.66% |
| C[C@@H]1CN([C@@H](C)CO)C(=O)c2cc(N(C)C)ccc2O[C@@H](C)CCCCO[C@H]1CN(C)Cc1ccncc1 | -3.61% |
| CN(C)C(=O)c1cccc(-c2ccc3c(c2)[C@H]2[C@H](CCN2C(=O)c2cccnc2)[C@H](CO)N3)c1 | -0.408% |
| CCc1nnc(NC(=O)c2cc(S(=O)(=O)N3CCCCC3)ccc2C)s1 | 8.45% |
| C=CCN1C(=O)C(Cc2cccc(Cl)c2)S/C1=N/N=C/c1ccco1 (stereo not drawn) | -2.3% |
| O=C1C(Cc2ccc(O)cc2)NC(=S)N1Cc1ccccc1 (stereo not drawn) | -6.04% |
| O=C(c1cc(-c2cccc(O)c2)on1)N1CCc2ccccc2C1 | 10.2% |
| CC(C)NC(=O)N(C)C[C@@H]1Oc2cc(C#C[C@H](C)O)ccc2S(=O)(=O)N([C@@H](C)CO)C[C@H]1C | 0.093% |
| COc1ccc(S(=O)(=O)N(C)C[C@H]2OCCCC[C@@H](C)Oc3ccc(NS(=O)(=O)c4ccc(C)cc4)cc3C(=O)N([C@@H](C)CO)C[C@@H]2C)cc1 | 7.8% |
| CNC[C@H]1Oc2cc(C#CC(C)(C)O)ccc2S(=O)(=O)N([C@@H](C)CO)C[C@@H]1C | -0.555% |
| O=C(Nc1cccc2ccccc12)c1[nH]c(-c2ccccc2)c2c1C(=O)N(C1CC1)C2=O | -8.26% |
| O=S(=O)(N[C@H]1CC[C@@H](CCNS(=O)(=O)c2ccccc2Cl)O[C@@H]1CO)c1ccccc1 | 2.98% |
| Cc1cccc2nc(CNc3ccc(F)cc3)cn12 | 56.3% (active) |
| CN(C)C(=O)c1cccc(-c2ccc3c(c2)[C@H]2[C@H](CCN2C(=O)Cc2ccccc2)[C@H](CO)N3)c1 | 11% |
| O=C(C[C@@H]1CC[C@H]2[C@@H](COC[C@@H](O)CN2CC2CC2)O1)NCc1ccc(Cl)cc1 | -7.82% |

Source: PubChem BioAssay AID602393 (Broad Institute, 2012)
